Source: PubChem BioAssay (Tox21)
Results filed as inconclusive are left out. Activity calls are given as the source filed them. Unless noted, calls follow the shape of the dose curve; as a rule, active = well fitted curve in the direction sought with a large enough effect in the repeat runs; inconclusive = weak or mixed curves; inactive = no such curve, though single readings can be large; an effect the other way counts as inactive or inconclusive.

What was measured:
[1] = qHTS assay to identify small molecule antagonists of the estrogen receptor alpha (ER-alpha) signaling pathway using the BG1 cell line in the presence of 0.1 nM 17-beta-estradiol - cell viability counter screen (AID 1259241); also: nearly all actives have a fitted effect of over 40% in size
How it was run: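 In this screen, hormone-deprived VM7Luc4E2 cells were seeded at 4,000 per well, dosed with compound and 0.1 nM estradiol final, and incubated 22 hr at 37C and 5% CO2; fluorogenic live-cell protease signal reported viability.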

[2] = qHTS assay to identify small molecule antagonists of the androgen receptor (AR) signaling pathway using the MDA cell line in the presence of 0.5 nM R1881 - cell viability counter screen (AID 1259242); also: nearly all actives have a fitted effect of over 45% in size
How it was run: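 Human breast carcinoma MDA-kb2 cells, cultured without CO2, receive compounds alongside 0.5 nM (final) R1881 agonist. After 16 hr at 37C, viability is taken as live-cell protease signal.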

[3] = molecular target: Estrogen receptor (Homo sapiens) (UniProt P03372); test: qHTS assay to identify small molecule antagonists of the estrogen receptor alpha (ER-alpha) signaling pathway using the BG1 cell line in the presence of 0.1 nM 17-beta-estradiol (AID 1259244); also: nearly all actives have a fitted effect of over 50% in size
Chain of Estrogen receptor (Homo sapiens) (P03372 whole entry, looked up): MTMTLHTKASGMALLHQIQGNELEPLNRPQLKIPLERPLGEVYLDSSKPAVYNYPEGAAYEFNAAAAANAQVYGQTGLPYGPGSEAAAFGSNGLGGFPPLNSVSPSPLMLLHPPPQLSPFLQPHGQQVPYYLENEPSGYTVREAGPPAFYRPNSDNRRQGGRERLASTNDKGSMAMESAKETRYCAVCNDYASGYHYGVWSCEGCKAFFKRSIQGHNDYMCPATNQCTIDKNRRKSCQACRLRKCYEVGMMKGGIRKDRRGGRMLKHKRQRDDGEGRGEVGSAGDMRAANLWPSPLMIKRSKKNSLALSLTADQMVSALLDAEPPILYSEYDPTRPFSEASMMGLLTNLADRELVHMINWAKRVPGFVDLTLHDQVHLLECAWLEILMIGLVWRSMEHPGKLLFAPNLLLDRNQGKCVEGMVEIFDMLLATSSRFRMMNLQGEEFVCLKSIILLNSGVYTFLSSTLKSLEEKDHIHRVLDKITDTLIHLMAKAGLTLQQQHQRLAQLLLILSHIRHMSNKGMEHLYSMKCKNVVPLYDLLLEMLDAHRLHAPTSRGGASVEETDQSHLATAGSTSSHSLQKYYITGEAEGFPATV
How it was run: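 Seeding of stripped-serum-adapted VM7Luc4E2 cells, 24 h attachment, compound transfer, then 0.1 nM final 17beta-estradiol; after 22 h incubation, ONE-Glo reagent and luminescence reading.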

[4] = qHTS assay to identify small molecule phospholipidosis (PLD) inducers (AID 1259344; active = well fitted curve in the direction sought with a large enough effect; an effect the other way counts as inactive or inconclusive)
How it was run: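 Read-out is LipidTOX Red fluorescence (ex 595/em 615) imaged in HepG2 cells after 24 h compound exposure at 37 C, with Hoechst nuclear counterstain (ex 352/em 461) allowing per-cell normalisation.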

[5] = qHTS assay to identify small molecule HDAC inhibitors (AID 1259364); also: potency is read from the fitted curve at half-maximal effect;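 also: wild-type HCT-116 cells with endogenous class I/II HDAC activity; nearly all actives have a fitted effect of over 45% in size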; as to activity change, negative = inhibition: top concentration of the series differs between compounds
How it was run: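 After a 2 hr compound incubation (37C, 5% CO2), HCT-116 cells seeded at 1,500/well the day before received HDAC-Glo reagent; signal read as luminescence after 30 min at room temperature.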

[6] = qHTS assay to identify small molecule HDAC inhibitors - cell viability counter screen (AID 1259365); also: series mostly up to about 92 µM; nearly all actives have a fitted effect of over 50% in size
How it was run: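 Measured quantity is CellTiter-Glo luminescence from wild-type HCT-116 cells after compound incubation of 2hr at 37C, 5% CO2; reagent developed 30min at room temperature.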

[7] = qHTS assay to identify small molecule agonists of the sonic hedgehog signaling (Shh) pathway - cell viability counter screen (AID 1259366); also: nearly all actives have a fitted effect of over 50% in size
How it was run: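 In quantitative high-throughput format, 3T3 Gli1-Luc cells were exposed to compounds for 24hr and multiplexed for viability using CellTiter-Fluor, incubated 1hr at 37C before the fluorescence read.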

[8] = qHTS assay to identify small molecule antagonists of the sonic hedgehog signaling (Shh) pathway - cell viability counter screen (AID 1259367); also: nearly all actives have a fitted effect of over 55% in size
How it was run: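 Fluorescence read-out (CellTiter-Fluor, 1 hr at 37C) taken after 23 hr compound treatment of 3T3 Gli1-Luc cells stimulated with conditioned medium. Cells were seeded at 2,000 per well and pre-incubated 4 hr.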

[9] = qHTS assay to identify small molecule agonists of the sonic hedgehog signaling (Shh) pathway (AID 1259368; calls by dose curve;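 also: NIH/3T3-derived 3T3Gli1-Luc cells carrying a stable Gli1-driven firefly luciferase reporter; series mostly up to about 92 µM; nearly all actives have a fitted effect of over 15% in size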)
How it was run: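 Stable NIH/3T3 Gli1-Luc reporter clone; 24 hr cpd exposure after a 4 hr settling period; luminescence endpoint.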

[10] = qHTS assay to identify small molecule antagonists of the sonic hedgehog signaling (Shh) pathway (AID 1259369; calls by dose curve; also: nearly all actives have a fitted effect of over 45% in size)
How it was run: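 Gli1 transcriptional reporter (firefly Luc) in NIH/3T3 background, conditioned-medium activated. 24hr exposure, luminescence endpoint.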

[11] = qHTS assay to identify small molecule agonists of the androgen receptor (AR) signaling pathway in the presence of an antagonist - cell viability counter screen (AID 1259379);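 also: MDA-kb2 human breast cancer cells carrying an MMTV luciferase reporter; series mostly up to about 92 µM; nearly all actives have a fitted effect of over 25% in size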
How it was run: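 Counter screen for cell viability run in parallel with the AR agonist-mode luciferase assay. MDA-kb2 cells were co-treated with nilutamide (3.0uM final) and compounds, then incubated 16 hr at 37C, and CellTiter-Fluor fluorescence was measured.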

[12] = qHTS assay to identify small molecule agonists of the estrogen receptor beta (ER-beta) signaling pathway - cell viability counter screen (AID 1259380); also: nearly all actives have a fitted effect of over 30% in size
How it was run: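 In this qHTS counter screen, HEK293T cells carrying an ER-beta/UAS beta-lactamase reporter, grown in 2% charcoal-stripped FBS, received compound for 16 hr; ATP-based CellTiter-Glo luminescence was then read after 30 min at room temperature.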

[13] = molecular target: Estrogen receptor (Homo sapiens) (UniProt P03372); test: qHTS assay to identify small molecule agonists of the estrogen receptor alpha (ER-alpha) signaling pathway in the presence of an antagonist (AID 1259383; calls by dose curve; also: top concentration of the series differs between compounds; nearly all actives have a fitted effect of over 15% in size)
How it was run: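 ER-alpha agonism measured under antagonist challenge: 10.0nM ICI-182,780 (final) plus compound, 15 concentrations, 22hr, VM7Luc4E2 ERE-luciferase cells. Read by luminescence.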

[14] = molecular target: Estrogen receptor beta (Homo sapiens) (UniProt Q92731); test: qHTS assay to identify small molecule agonists of the estrogen receptor beta (ER-beta) signaling pathway (AID 1259377; active = well fitted activation curve with a large enough effect in the signal ratio in the repeat runs, not every such curve was filed as active; the % refers to the signal ratio)
Chain of Estrogen receptor beta (Homo sapiens) (Q92731 whole entry, looked up): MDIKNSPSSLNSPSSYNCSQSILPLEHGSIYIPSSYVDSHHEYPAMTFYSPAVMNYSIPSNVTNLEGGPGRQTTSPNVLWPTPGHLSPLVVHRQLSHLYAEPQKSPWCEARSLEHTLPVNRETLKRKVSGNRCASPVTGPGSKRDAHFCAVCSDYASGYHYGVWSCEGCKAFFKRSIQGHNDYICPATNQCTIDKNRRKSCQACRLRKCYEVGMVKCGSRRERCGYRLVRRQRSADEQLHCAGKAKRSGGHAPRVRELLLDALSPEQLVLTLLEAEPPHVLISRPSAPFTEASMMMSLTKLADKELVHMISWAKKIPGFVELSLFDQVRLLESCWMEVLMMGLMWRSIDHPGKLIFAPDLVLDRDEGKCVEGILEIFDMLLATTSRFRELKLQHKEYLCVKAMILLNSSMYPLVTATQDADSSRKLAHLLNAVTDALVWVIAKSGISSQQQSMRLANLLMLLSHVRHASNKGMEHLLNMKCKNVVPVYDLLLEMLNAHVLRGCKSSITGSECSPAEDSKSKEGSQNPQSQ
How it was run: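 Reporter cells (HEK293T, ER-beta-UAS-bla) receive compounds or DMSO after a 6 hr pre-incubation. They then incubate 16 hr at 37C/5% CO2, and fluorescence from LiveBLAzer B/G substrate is measured after 2 hours at room temperature.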

[15] = molecular target: Estrogen receptor beta (Homo sapiens) (UniProt Q92731); test: qHTS assay to identify small molecule antagonists of the estrogen receptor beta (ER-beta) signaling pathway (AID 1259378; active = well fitted inhibition curve with a large enough effect in the signal ratio in the repeat runs, not every such curve was filed as active; the % refers to the signal ratio)
How it was run: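 ER-beta-UAS-bla HEK293T cells in 2% charcoal-stripped FBS medium treated with compound plus 1nM final 17-beta-estradiol for 16 hr at 37C. Beta-lactamase reporter read by FRET substrate fluorescence after 2 hours at room temperature.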

[16] = qHTS assay to identify small molecule antagonists of the estrogen receptor beta (ER-beta) signaling pathway - cell viability counter screen (AID 1259382); also: series mostly up to about 92 µM; nearly all actives have a fitted effect of over 55% in size
How it was run: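 HEK293T ER-beta-UAS-bla, 2% charcoal-stripped FBS; compounds + 1nM E2 16 hr 37C; CellTiter-Glo luminescence, 30 min RT.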

[17] = qHTS assay to identify small molecule agonists or antagonists of the thyroid stimulating hormone receptor (TSHR) signaling pathway - wild type cell line counter screen (AID 1259384; calls by dose curve)
How it was run: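 Wild-type Hek293 cells, 800/well, 18 h at 37C, then compound with Ro20-1724 for 30 min RT. cAMP by HTRF (cAMP-d2/anti-cAMP cryptate), 1 h RT, fluorescence read. 15 concentrations, triplicates.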

[18] = molecular target: Thyrotropin receptor (Homo sapiens) (UniProt P16473); test: qHTS assay to identify small molecule antagonists of the thyroid stimulating hormone receptor (TSHR) signaling pathway (AID 1259385; calls by dose curve; also: nearly all actives have a fitted effect of over 20% in size)
Chain of Thyrotropin receptor (Homo sapiens) (P16473 whole entry, looked up): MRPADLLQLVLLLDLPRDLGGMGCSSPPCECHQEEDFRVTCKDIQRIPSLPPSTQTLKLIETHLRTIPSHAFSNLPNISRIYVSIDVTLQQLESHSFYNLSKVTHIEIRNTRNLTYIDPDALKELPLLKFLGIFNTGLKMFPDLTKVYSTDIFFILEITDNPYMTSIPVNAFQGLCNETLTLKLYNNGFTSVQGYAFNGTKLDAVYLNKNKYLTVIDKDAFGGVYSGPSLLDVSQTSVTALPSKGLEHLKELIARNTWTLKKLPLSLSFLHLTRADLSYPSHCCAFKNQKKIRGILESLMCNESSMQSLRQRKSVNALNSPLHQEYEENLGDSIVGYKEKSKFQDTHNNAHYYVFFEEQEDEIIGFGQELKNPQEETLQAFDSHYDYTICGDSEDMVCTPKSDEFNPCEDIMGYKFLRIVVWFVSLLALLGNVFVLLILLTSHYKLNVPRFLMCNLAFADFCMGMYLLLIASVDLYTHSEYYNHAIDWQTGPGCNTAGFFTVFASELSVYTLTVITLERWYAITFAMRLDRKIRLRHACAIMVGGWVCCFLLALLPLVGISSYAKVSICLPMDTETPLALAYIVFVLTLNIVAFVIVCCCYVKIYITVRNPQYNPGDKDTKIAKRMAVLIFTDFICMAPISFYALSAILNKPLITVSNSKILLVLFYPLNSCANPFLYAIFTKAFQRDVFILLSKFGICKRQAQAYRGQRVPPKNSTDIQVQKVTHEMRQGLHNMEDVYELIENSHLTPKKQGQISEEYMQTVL
How it was run: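 TSHR-HEK293 cells (800/well) plated 18 h, then compounds with Ro20-1724 and TSH at 1.5 ng/mL final, 30 min at room temperature. cAMP quantified by HTRF (cAMP-d2/anti-cAMP-cryptate, 1 h); 15 concentrations in triplicate.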
% is scaled to controls: 0 for no effect and ±100 for the full control effect.

COc1ccc(S(=O)(=O)N2c3ccc(Cl)cc3[C@@](O)(c3ccccc3Cl)[C@H]2C(=O)N2CCC[C@@H]2C(N)=O)cc1OC
inactive: Potency [1] | outcome [2] | Potency [3] | outcome [4] | Potency [5] | outcome [6] | Potency [7] | Potency [8] | outcome [9] | Potency [10] | Potency [11] | Potency [12] | outcome [13]

Cc1ccc(C=O)cc1C
inactive: Potency [1] | outcome [2] | Potency [3] | Potency [5] | outcome [6] | Potency [7] | Potency [8] | outcome [9] | Potency [10] | Potency [14] | outcome [15] | Potency [11] | Potency [12] | outcome [16] | outcome [13] | outcome [17] | outcome [18]

O=C1CC(c2ccc(Cl)cc2)CC(=O)N1
inactive: Potency [1] | outcome [2] | Potency [3] | Potency [5] | outcome [6] | Potency [7] | Potency [8] | outcome [9] | Potency [10] | Potency [14] | outcome [15] | Potency [11] | Potency [12] | outcome [13] | outcome [17] | outcome [18]

O=C1O[C@@H]2[C@@H](O)[C@H](O)O[C@@H]2[C@H]1O
inactive: Potency [1] | outcome [2] | Potency [3] | outcome [4] | Potency [5] | outcome [6] | Potency [7] | Potency [8] | outcome [9] | Potency [14] | outcome [15] | Potency [11] | Potency [12] | outcome [13] | outcome [17] | outcome [18]

O=S(=O)(O)c1ccc2cc(O)c(S(=O)(=O)O)cc2c1
inactive: Potency [1] | outcome [2] | Potency [3] | Potency [5] | outcome [6] | Potency [7] | Potency [8] | outcome [9] | Potency [10] | Potency [14] | outcome [15] | Potency [11] | Potency [12] | outcome [16] | outcome [13] | outcome [17] | outcome [18]

Cc1cccc2nccnc12
inactive: Potency [1] | outcome [2] | Potency [3] | Potency [5] | outcome [6] | Potency [7] | Potency [8] | outcome [9] | Potency [14] | Potency [11] | Potency [12] | outcome [16] | outcome [13] | outcome [17] | outcome [18]

CCCCNC1CC(C)(C)NC(C)(C)C1
inactive: Potency [1] | outcome [2] | Potency [3] | Potency [5] | outcome [6] | Potency [7] | Potency [8] | outcome [9] | Potency [10] | Potency [14] | outcome [15] | Potency [12] | outcome [16] | outcome [13] | outcome [17] | outcome [18]

CC(C)CC(=O)O
inactive: Potency [1] | outcome [2] | Potency [3] | Potency [5] | outcome [6] | Potency [7] | Potency [8] | outcome [9] | Potency [10] | Potency [14] | outcome [15] | Potency [11] | Potency [12] | outcome [13] | outcome [17] | outcome [18]

O=C(O)c1ccc(Cl)cc1Cl
inactive: Potency [1] | outcome [2] | Potency [3] | Potency [5] | outcome [6] | Potency [7] | outcome [9] | Potency [10] | Potency [14] | outcome [15] | Potency [11] | Potency [12] | outcome [16] | outcome [13] | outcome [17] | outcome [18]

CCn1ccc(NS(=O)(=O)c2ccc(N)cc2)nc1=O
inactive: Potency [1] | outcome [2] | Potency [3] | Potency [5] | outcome [6] | Potency [7] | Potency [8] | outcome [9] | Potency [10] | Potency [14] | Potency [11] | Potency [12] | outcome [16] | outcome [13] | outcome [17] | outcome [18]

CC(=O)c1ccc2c(c1)Cc1ccccc1-2
inactive: Potency [1] | outcome [2] | Potency [3] | outcome [6] | Potency [7] | Potency [8] | outcome [9] | Potency [10] | Potency [11] | Potency [12] | outcome [16] | outcome [13]
active: Potency [5] 27.3 µM

CC(=O)/C=C/C1C(C)=CCC(C)C1(C)C (stereo not drawn)
inactive: Potency [1] | outcome [2] | Potency [3] | Potency [5] | outcome [6] | Potency [7] | Potency [8] | outcome [9] | Potency [14] | outcome [15] | Potency [11] | Potency [12] | outcome [16] | outcome [13] | outcome [17] | outcome [18]

CCCCCCCC/C=C\CCCCCCCC(=O)OCCCC
inactive: activity change, negative = cytotoxicity [1] -3.36% [at 19 µM] | viability change, negative = cytotoxic [2] -4.19% [at 19 µM] | activity change, negative = inhibition [3] -2.58% [at 19 µM] | activity change, negative = inhibition [5] 2.78% [at 19 µM] | activity change, negative = cytotoxicity [6] -0.686% [at 19 µM] | viability change, negative = cytotoxic [7] -5.96% [at 19 µM] | viability change, negative = cytotoxic [8] 1.8% [at 19 µM] | activity change [9] -0.497% [at 18.9 µM] | activity change, negative = inhibition [10] 17.1% [at 19 µM] | activation [14] -0.0077% [at 19 µM] | activity, negative = inhibition [15] 0.587% [at 19 µM] | activity change, negative = cytotoxicity [11] 0.614% [at 19 µM] | activity change, negative = cytotoxicity [12] -6.74% [at 19 µM] | activation [13] 0.165% [at 19 µM] | cAMP activity change [17] -3.23% [at 18.9 µM] | activity change, negative = inhibition [18] 2.54% [at 19 µM]
